# EPAC1 agonist: human EPAC1 agonism, validation; EPAC1 Rap1b BODIPY-GDP exchange, fluorescence; Potency, µM, for inactives: max response, positive = active, usual class: activators; hit rate 1% among 16,000; AID 1645883; O95398; further: nearly all actives have a fitted effect of over 70% in size
# Target sequence (O95398 whole entry, looked up): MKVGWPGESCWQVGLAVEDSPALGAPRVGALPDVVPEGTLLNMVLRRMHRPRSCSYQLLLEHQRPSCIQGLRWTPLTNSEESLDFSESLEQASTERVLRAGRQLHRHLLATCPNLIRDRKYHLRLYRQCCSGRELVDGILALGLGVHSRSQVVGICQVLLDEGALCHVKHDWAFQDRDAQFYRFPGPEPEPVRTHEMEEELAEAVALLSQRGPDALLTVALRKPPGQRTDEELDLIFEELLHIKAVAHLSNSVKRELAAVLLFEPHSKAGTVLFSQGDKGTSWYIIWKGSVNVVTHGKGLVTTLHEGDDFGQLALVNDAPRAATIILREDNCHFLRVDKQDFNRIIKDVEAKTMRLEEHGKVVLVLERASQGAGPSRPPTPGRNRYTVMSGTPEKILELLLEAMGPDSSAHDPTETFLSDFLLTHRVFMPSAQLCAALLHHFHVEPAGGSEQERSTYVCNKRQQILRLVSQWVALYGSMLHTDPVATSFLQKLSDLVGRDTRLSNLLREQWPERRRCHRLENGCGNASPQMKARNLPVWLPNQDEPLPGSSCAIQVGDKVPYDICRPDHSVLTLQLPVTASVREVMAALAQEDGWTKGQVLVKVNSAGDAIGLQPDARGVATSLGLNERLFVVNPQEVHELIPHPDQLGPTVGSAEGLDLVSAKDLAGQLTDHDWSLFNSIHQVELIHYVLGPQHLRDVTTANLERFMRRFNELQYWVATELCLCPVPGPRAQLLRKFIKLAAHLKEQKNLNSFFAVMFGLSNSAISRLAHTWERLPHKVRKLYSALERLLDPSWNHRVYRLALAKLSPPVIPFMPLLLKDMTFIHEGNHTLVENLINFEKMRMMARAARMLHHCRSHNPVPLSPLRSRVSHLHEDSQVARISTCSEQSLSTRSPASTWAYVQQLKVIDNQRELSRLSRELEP
# EPAC2 antag: human EPAC2 antagonism, validation; Q8WZA2; EPAC2 Rap1B BODIPY-GDP exchange, fluorescence; Potency, µM (highest dose often 112 µM), without a hit: at the highest dose activity, negative = inhibition, hits mostly inhibitors; hit rate 1.7% among 16,000;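 further: 100% = activation by cAMP agonist control; nearly all actives have a fitted effect of over 40% in size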
#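 Normalized against a 6.5 mM cAMP agonist control, compounds were tested on 100 nM EPAC2 exchanging Rap1B-bound BODIPY-GDP (250 nM) for 50 uM GDP. Fluorescence drop (ex 480, em 540 nm) was tracked at room temperature over 30 min at 5-min intervals.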
# An asterisk follows results filed as active; i = inactive; ? = inconclusive; ! = not confirmed by another sample; [ ] = another dose, or the depositor's remark. Only some compounds are listed: those with a hit (about 2.9% of all), similar ones and a draw of the others. The call rests on the fitted dose curve; in most records, active means well fitted curve in the direction sought with a large enough effect; inconclusive means small, poorly fitted or top-dose-only effect, or another doubt; inactive means no such curve, though single readings can be large; an effect the other way counts as inactive or inconclusive. Unless noted, on the % scale 0 is the no-effect control and ±100 the full control effect; potency means the concentration at half of the fitted maximal effect.
SMILES,EPAC1 agonist,EPAC2 antag
COc1cc(=O)n2c(c1C(=O)N(C)Cc1nonc1C)CCN(Cc1ccc(F)cc1)CC2,-4%,?
Cc1oc(-c2ccccc2NC(=O)c2ccccn2)nc1CNC(=O)c1cccc(C#CC(C)(C)O)c1,?,-12%
CCc1oc2ccccc2c1C(=O)c1cc(Br)c(O)c(Br)c1,-42%,45µM*
COc1ccccc1CC(=O)NCC1Cc2cc(F)cc(-c3cncnc3)c2O1 (configuration not stated),3%,-20%
COc1cccc(Nc2ncc3nc(-c4ccc(F)cc4)c(=O)n(CCC#N)c3n2)c1,112µM*,-19%
CCCCCCC[n+]1ccc(/C=C/c2c(C)[nH]c3ccccc23)cc1,100µM*,i
C=C1CCC(O)C/C1=C\C=C1/CCCC2(C)C1CCC2C(C)/C=C/C(C)C(C)C (configuration not stated),-72%,50µM*
c1cncc(CNc2nc(-c3ccc4c(c3)OCO4)nc3ccccc23)c1,?,-20%
CC(C)(C)CC(C)(C)N=C1Nc2ccc(Cl)cc2NC12C[C@H]1CCC(=O)N3CC[C@@H](C2)[C@@H]13 (some centres not stated),-133%,?
CC(C)CC1C(=O)N2CCCC2C2(O)O[C@@](NC(=O)C3C=C4c5cccc6[nH]c(Br)c(c56)CC4N(C)C3)(C(C)C)C(=O)N12 (some centres not stated),?,-19%
COc1ccc(CN2CCOc3ccc(C(O)c4cccnc4)cc3C2)cc1O (configuration not stated),-13%,?
Cn1nc(C(=O)NCCN2Cc3ccccc3OC(c3ccsc3)C2)c2ccccc2c1=O (configuration not stated),-14%,-19%
Cc1[nH]cnc1C[C@H]1CCc2c(C)c3ccccc3n2C1=O,-108%,0%
COc1ccc(Nc2ncc3nc(-c4cccs4)c(=O)n(Cc4cccc(OC)c4)c3n2)cc1,?,12%
COC(=O)c1ccc(CN2CCOc3ccc(CN4CCC(O)(c5cccnc5)CC4)cc3C2)cc1,0%,8%
COc1ccc(C(=O)NCCc2nnc3n2CCN(CC2CC=CCC2)CC3)cc1 (configuration not stated),-9%,-10%
CC(C)c1c(C(=O)NCC2(N3CCCCC3)CCCC2)cnn1-c1nccc(-c2ccco2)n1,0%,-9%
Nc1cccc2c(N)cccc12,29%,?
O=c1cnc2cnc(Oc3cccc(Cl)c3)nc2n1Cc1ccc(F)cc1,8%,10µM*
COC(=O)c1ccc(C(=O)NCC2Cc3cc(F)cc(-c4cncnc4)c3O2)cc1 (configuration not stated),14%,2.5µM*
COc1ccccc1CNc1nc(-c2ccc(N(C)C)cc2)nc2ccccc12,?,-11%
COc1ccc2cc(CNCc3nonc3C)c(N3CCCC(CO)C3)nc2c1 (configuration not stated),15%,-37%
Cc1ccc2nc(SCC(=O)NCC3Cc4cccc(-c5nc(C)cnc5C)c4O3)[nH]c2c1 (configuration not stated),-6%,-17%
COc1ccc(Oc2ncc3nc(-c4cc(F)cc(F)c4)c(=O)n(CCC#N)c3n2)cc1,-63%,-23%
COc1c(-c2ccccc2)oc2c(ccc3occc32)c1=O,?,4.5µM*
SMILES,EPAC1 agonist,EPAC2 antag
CCCCOCCOCCOCc1cc2c(cc1CCC)OCO2,-3%,50µM*!
c1ccc(-c2csc(-c3nc4ccccc4[nH]3)n2)cc1,?,-15%
C/C1=C2N=C(/C=C3N=C(/C(C)=C4\[N-]C(C(CC(N)=O)C4(C)CCC(=O)NCC(C)OP(=O)([O-])OC4C(CO)OC(n5cnc6cc(C)c(C)cc65)C4O)C4(C)N=C1C(CCC(N)=O)C4(C)CC(N)=O)C(CCC(N)=O)C\3(C)C)C(CCC(N)=O)C/2(C)CC(N)=O.[CH3-].[Co+3] (configuration not stated),2%,10µM*
COc1cc(=O)n2c(c1C(=O)N(C)Cc1cscn1)CCN(C(=O)c1cccc(C)c1C)CC2,-7%,?
CN1CC(O)C2=CC(=O)C(=O)C=C21 (configuration not stated),0%,79µM*
CC(=O)N[C@@H](Cc1c[nH]c2ccccc12)C(=O)OCc1cc(C(F)(F)F)cc(C(F)(F)F)c1,5%,45µM*!
Cc1c(C(=O)N2CCCC2)sc2ncnc(NCCCN3CCOCC3)c12,-9%,?
CO[C@@H]1[C@@H](O[C@@H]2O[C@H](C)[C@@H](O[C@H]3C[C@@](C)(O)[C@@H](O)[C@H](C)O3)[C@H](N(C)C)[C@H]2O)[C@@H](CC=O)C[C@@H](C)[C@@H](O[C@@H]2CC[C@H](N(C)C)[C@@H](C)O2)/C=C/C=C/C[C@@H](C)OC(=O)C[C@H]1OC(C)=O,10%,42%
COCCn1c(=O)c(C)nc2cnc(Nc3cccc(OC)c3)nc21,-6%,-9%
CCOC(=O)/C=C/c1ccc2oc3ccccc3c(=O)c2c1,-1%,-15%
O=C(NC(c1cccnc1)C(F)(F)F)c1cnn(-c2nccc(-c3cccs3)n2)c1C1CC1 (configuration not stated),16%,-16%
COc1cc2cc3c4c(cc(OC)c(OC)c4c2cc1OC)CCN3C,?,50µM*
COC(=O)[C@@H]1CCCN1Cc1ccc2c(c1)CN(Cc1cccc(Cl)c1)CCO2,6%,-3%
COC(=O)[C@@H]1C2CC3c4[nH]c5cc(OC)ccc5c4CCN3CC2C[C@H](OC(=O)c2cc(OC)c(OC)c(OC)c2)C1OC (some centres not stated),100µM*,-21%
COCC(=O)N1CCC2(CC1)CCN(C(=O)Nc1cccc(C#N)c1)CC2,126µM*,-21%
CCCC(=O)OC[C@@H](OC(=O)CCC)[C@@H](OC(=O)CCC)[C@H](Cn1c2nc(=O)[nH]c(=O)c-2nc2cc(C)c(C)cc21)OC(=O)CCC,?,119%
CCCCC(CC)CN=C(N)NC(N)=NCCCCCCN=C(N)NC(N)=NCC(CC)CCCC (configuration not stated),-49%,56µM*
OCCN(CCO)c1ccc(/C=C/c2ccnc3ccccc23)cc1,27%,-22%
CO[C@@H]1[C@@H](O[C@@H]2O[C@H](C)[C@@H](O[C@H]3C[C@@](C)(O)[C@@H](OC(=O)CC(C)C)[C@H](C)O3)[C@H](N(C)C)[C@H]2O)[C@@H](CC=O)C[C@@H](C)[C@@H](O)/C=C/C=C/C[C@@H](C)OC(=O)C[C@H]1O,0%,-4%
C=C1C(=O)O[C@H]2[C@H]1CC/C(C)=C\CC[C@@]1(C)O[C@@H]21,-13%,22%
Cc1cnc(C)c(-c2cc(F)cc3c2OC(CNC(=O)Cc2c(C)noc2C)C3)n1 (configuration not stated),3%,-29%
CN(CCO)C(=O)c1cn(C2CCN(Cc3c(F)cccc3Cl)CC2)nn1,6%,?
C=C1CC[C@H](O)CC1=C/C=C1\CCC[C@]2(C)[C@@H]([C@H](C)CCCC(C)(C)O)CC[C@@H]12,-21%,2%
NC(=NCCCCCCN=C(N)/N=C(\N)Nc1ccc(Cl)cc1)/N=C(\N)Nc1ccc(Cl)cc1,-13%,79µM*!
CC(C)=CCc1c2c(c3occ(-c4ccc(O)cc4)c(=O)c3c1O)C=CC(C)(C)O2,-170%,32µM*
SMILES,EPAC1 agonist,EPAC2 antag
COc1ccc(C(=O)c2ccccc2O)c(O)c1,-4%,45µM*!
CC(C)c1c(C(=O)N2CCCCC2c2cccnc2)cnn1-c1nccc(-c2cccs2)n1 (configuration not stated),-5%,-3%
COc1ccc2c(c1)CCc1cnc(-n3ncc(C(=O)NCC(C)(C)CN(C)C)c3C)nc1-2,9%,-34%
COc1ccccc1CNc1nc(-c2cccnc2)nc2ccccc12,89µM*,-22%
CC(C)(C)NC(=O)[C@@H]1C[C@@H]2CCCC[C@@H]2CN1C[C@@H](O)[C@H](Cc1ccccc1)NC(=O)[C@H](CC(N)=O)NC(=O)c1ccc2ccccc2n1,-43%,?
CN(C)c1ncc2nc(CCc3ccccc3)c(=O)n(-c3ccccc3)c2n1,112µM*,-1%
